Reference: PubChem BioAssay (NCATS)
Records with an inconclusive call do not appear. Unmarked numbers belong to inactive results. Calls of active or inactive are those of the source. The call rests on the fitted dose curve; in most records, active means well fitted inhibition curve with a large enough effect; inconclusive means small, poorly fitted or top-dose-only effect; inactive means flat fitted curve, though single readings scatter. *1 amine or outer side, *2 acyl side, *3 side chain or, on linkers, in order; H or OH if unused. Where a SMILES comes first, the peptide text is derived from it. [ ]: non-standard residue; d: D form. The star is where a group is joined. ξ: configuration not given here. X9 = CCC(C)(N*)C(=O)C1CC[C@@H](C(=O)N[C@@H](Cc2ccccc2)C(=O)NCC(=O)O)N1; ξTyr(βOH) = NC(C(=O)O)C(O)c1ccc(O)cc1; X8 = O=C([C@@H]1CC(O)CN1[*:1])[*:2]; aIle = CC[C@@H](C)[C@H](N)C(=O)O; Thr(3ξ) = CC(O)[C@H](N)C(=O)O; ξIva = CCC(C)(N)C(=O)O; Aib = CC(C)(N)C(=O)O

Assays:
[1] = tested on: CRL-7250; assay: Cytotoxic Profiling of Annotated Libraries Using Quantitative High-Throughput Screening (AID 1296008); conditions: Five cell lines viability, CellTiter-Glo ATP luminescence, 48-72 h; max response: active compounds read low; further: potency means the concentration at half of the fitted maximal effect; on max response: on the % scale 0 is the no-effect control and ±100 the full control effect
Procedure, shortened: (§1)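 Cytotoxicity was measured as CellTiter-Glo ATP luminescence, read after 10 min at room temperature. Compound treatment of the cells lasted 48 or 72 hr at 37 degrees Celsius in a qHTS format.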

[2] = tested on: HEK293; assay: as above; conditions: Five cell lines viability, CellTiter-Glo ATP luminescence, 48-72 h; max response: active compounds read low
Procedure, shortened: as §1

[3] = tested on: HaCat; assay: as above; conditions: Five cell lines viability, CellTiter-Glo ATP luminescence, 48-72 h; max response: active compounds read low
Procedure, shortened: as §1

[4] = tested on: KB-3-1; assay: as above; conditions: Five cell lines viability, CellTiter-Glo ATP luminescence, 48-72 h; max response: active compounds read low
Procedure, shortened: as §1

[5] = tested on: NIH3T3; assay: as above; conditions: Five cell lines viability, CellTiter-Glo ATP luminescence, 48-72 h; max response: active compounds read low
Procedure, shortened: as §1

[6] = tested on: HACAT; assay: qHTS assay to identify novel small-molecules to repurpose for Merkel cell carcinoma treatment (AID 1296009); conditions: MCC and control cell lines, CellTiter-Glo viability, 72 h; at 44.8 µM (top of the series) unless noted
Procedure, shortened: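 After compound transfer in DMSO, plates were kept 72 hr at 37 degree celsius. Luminescent ATP signal from CellTiter-Glo served as viability measure, normalized against DMSO and no-cell controls.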
Further: nearly all actives have a fitted effect of over 60% in size.

Row | SMILES | max response [1] [%] | max response [2] [%] | outcome [3] | max response [4] [%] | outcome [5] | outcome [6] | outcome [4] | max response [5] [%] | outcome [1] | Potency [2]
1 | C=C(C)[C@@]1(O)C[C@@]2(C)C(=CC1=O)CC[C@@H](O)[C@@H]2C | 3.28 | 4.61 | inactive | -1.96 | inactive | inactive |  |  |  | 
2 | COc1cc(/C=C/C(=O)O[C@@H]2C[C@](O)(C(=O)O)C[C@@H](O)[C@H]2O)ccc1O | -5.29 | -0.759 | inactive |  |  | inactive | inactive | 1.32 |  | 
3 | CC(C)(O)[C@@H]1CC[C@]2(CO)[C@@H](O)CC[C@](C)(O)[C@H]2[C@@H]1O[C@@H]1O[C@H](CO)[C@@H](O)[C@H](O)[C@H]1O | 1.76 | 1.77 | inactive | 8.79 |  | inactive [at 17.4 µM] |  | 0.484 |  | 
4 | C=C1C(O)C(OC(=O)c2ccccc2)C2C(C)(C(=O)O)CCCC2(C)C1CC/C(C)=C\CO (stereo not given) | -4.65 | -1.62 | inactive | 5.47 | inactive | inactive [at 17.4 µM] |  |  |  | 
5 | CNc1nc(Nc2cn(C(C)(C)C#N)nc2C)ncc1C(F)(F)F | 0.355 | -5.29 | inactive | 6.02 |  | inactive |  | -4.77 |  | 
6 | NC(=O)C(O[C@@H]1O[C@H](CO[C@@H]2O[C@H](CO)[C@@H](O)[C@H](O)[C@H]2O)[C@@H](O)[C@H](O)[C@H]1O)c1ccccc1 (stereo not given in full) |  | -77.8 | inactive | 4.92 |  | inactive [at 17.4 µM] |  | 4.15 | inactive | 
7 | C[C@@H](NC(=O)c1cc(C(=O)N[C@@H](Cc2ccccc2)[C@H](O)CNC2CC2)cc(N(C)S(C)(=O)=O)c1)c1ccccc1 | 2.97 | -6.18 | inactive | -1.48 | inactive | inactive |  |  |  | 
8 | C=C1CCC2C(C)(C)CC(O)CC2(C)C1CCC(C)CC(=O)O (stereo not given) | -5.49 | 1.49 | inactive | -5.43 |  | inactive |  | -0.43 |  | 
9 | CCN(CCN(C)C)C(=O)CNCc1cc(C(N)=O)ccn1 |  | 1.94 | inactive | 7.84 | inactive | inactive |  |  | inactive | 
10 | CC(C)Oc1ccc(-c2nc(-c3cccc4c3CCC4NCCC(=O)O)no2)cc1C#N (stereo not given) | 0.795 | -10.1 | inactive | 8.29 | inactive | inactive |  |  |  | 
11 | CC[C@H]1OC(=O)[C@H](C)C(=O)[C@H](C)[C@@H](OC2O[C@H](C)C[C@H](N(C)C)[C@H]2O)[C@@H](C)C[C@@H](C)C(=O)/C=C/[C@]1(C)O (stereo not given in full) | -0.333 | -11.3 | inactive | 7.73 | inactive | inactive [at 17.4 µM] |  |  |  | 
12 | CC[C@@H](C)[C@H](NC(=O)C(C)(C)NC(=O)[C@H](CCC(N)=O)NC(=O)C(C)(CC)NC(=O)[C@H](Cc1c[nH]c2ccccc12)NC(C)=O)C(=O)N[C@H](C(=O)NC(C)(C)C(=O)N[C@@H](CC(C)C)C(=O)NC(C)(C)C(=O)N1CCC[C@H]1C(=O)N[C@@H](CCC(N)=O)C(=O)NC(C)(C)C(=O)N1CC(O)C[C@H]1C(=O)NC(C)(CC)C(=O)C1CC[C@@H](C(=O)N[C@@H](Cc2ccccc2)C(=O)NCC(=O)O)N1)C(C)O (stereo not given in full) (Ac-W[ξIva]Q[Aib][aIle][Thr(3ξ)][Aib]L[Aib]PQ[Aib][X8]-X9) | -9.43 | -13.1 | inactive; activator | -1.3 |  | inactive; activator [at 4.96 µM] |  | -1.9 |  | 
13 | CC(C)C1NC(=O)CNC(=O)C2CCCN2C(=O)C(Cc2c[nH]c3ccccc23)NC(=O)CNC(=O)C(C(O)c2ccc(O)cc2)NC(=O)CNC1=O (stereo not given) (cyclo(G[ξTyr(βOH)]GWPGV); configuration not given here) | -8.12 | 1.2 | inactive | 2.88 | inactive | inactive [at 17.4 µM] |  |  |  | 
14 | O=c1[nH]ccc2nc(-c3ccc(CN4CCC(c5nc(-c6ccccn6)n[nH]5)CC4)cc3)c(-c3ccccc3)cc12 |  |  | inactive | -16.7 | inactive | inactive |  |  | inactive | 5.17 µM (active)
15 | C[C@@H]1CCC2C(C)(C)[C@H](O)[C@H](O)C[C@]2(C)[C@@]12Cc1c(O)cc3c(c1O2)CN(CCCC(=O)O)C3=O (stereo not given in full) | -7.06 | -1.57 | inactive | 3.58 |  | inactive [at 17.4 µM] |  | 4.1 |  | 
16 | CC1(C)CC2C3=CCC4[C@@]5(C)CC[C@H](OC6OCC(O)C(OC7OC(CO)C(O)C(O)C7O)C6O)C(C)(C)C5CC[C@@]4(C)[C@]3(C)C[C@H](O)[C@@]2(CO)[C@H](OC(=O)c2ccccc2)C1 (stereo not given in full) | -5.7 | -22 | inactive | -6.42 |  | inactive [at 9.27 µM] |  | -2.6 |  | 
17 | C[C@@H]1O[C@@H](O[C@H]2[C@H](O)[C@@H](O)[C@H](OC[C@H]3O[C@@H](OC(=O)[C@]45CCC(C)(C)C[C@H]4C4=CCC6[C@@]7(C)C[C@@H](O)[C@H](O)[C@@](C)(CO)C7[C@H](O)C[C@@]6(C)[C@]4(C)CC5)[C@H](O)[C@@H](O)[C@@H]3O)O[C@@H]2CO)[C@H](O)[C@H](O)[C@H]1O (stereo not given in full) |  | -10.1 | inactive |  |  | inactive [at 9.27 µM] | inactive | -2.14 | inactive | 
18 | N#CC1C(=O)N=C(c2cc(Cl)ccc2O)C=C1c1cc(OCc2ccccc2)cc(OCc2ccccc2)c1 (stereo not given) |  | 3.52 | inactive |  |  | inactive | inactive | 1.6 | inactive | 

Row | SMILES | max response [1] [%] | max response [2] [%] | outcome [3] | max response [4] [%] | outcome [5] | outcome [6] | outcome [4] | max response [5] [%] | outcome [1] | Potency [2]
19 | CC1(C)CC[C@]2(C(=O)OC3OC(CO)C(O)C(O)C3O)CC[C@]3(C)C(=CCC4[C@@]5(C)C[C@@H](O)[C@H](OC6OC(C(=O)O)C(O)C(O)C6O)C(C)(C)C5CC[C@]43C)[C@@H]2C1 (stereo not given in full) | 2.21 | 3.34 | inactive | 7.37 |  | inactive [at 9.27 µM] |  | -4.63 |  | 
20 | CC(=O)OCC1=CCC2C(C)(C)CCCC2(C)C12CCC(C)(CC(=O)O)O2 (stereo not given) | -2.76 | -0.588 | inactive | 5.22 | inactive | inactive |  |  |  | 
21 | CCCO[C@@H]1O[C@H](CO)[C@@H](O)[C@H](O)[C@H]1O[C@@H]1OC[C@@H](O)[C@H](O)[C@H]1O | 1.31 | -4.21 | inactive | 9.26 |  | inactive |  | -1.11 |  | 
22 | Cc1cc(C(=O)N2Cc3cnn(C)c3Nc3ccccc32)ccc1CNC(=O)N1CCN(Cc2cc(O)cc(O)c2)CC1 |  | -0.745 | inactive |  |  | inactive | inactive | -0.633 | inactive | 
23 | CC1(C(=O)O)CCCC2(C)C3CCC4CC3(CCC12)CC4C(=O)O (stereo not given) |  | 1.27 | inactive | 6.21 | inactive | inactive |  |  | inactive | 
24 | COC(=O)C1=COC(O[C@@H]2O[C@H](CO)[C@@H](O)[C@H](O)[C@H]2O)[C@@H]2[C@@](C)(O)[C@@H](OC(=O)/C=C/c3ccccc3)C[C@]12O (stereo not given in full) | 1.9 | -1.35 | inactive |  |  | inactive [at 17.4 µM] | inactive | 4.01 |  | 
25 | COc1c(O)cc2c(c1O)C(=O)O[C@H](C)[C@H]2O |  | -6.03 | inactive | 4.43 | inactive | inactive |  |  | inactive | 
26 | CC(C)=CCc1c(O)cc2oc3cc(C)cc(O)c3c2c1C | 2.07 | -2.32 | inactive | -6.44 |  | inactive |  | 3.67 |  | 
27 | COc1cc(/C=C/c2ccccc2)c(C(=O)O)c(O)c1CC=C(C)C | -4.97 | 2.12 | inactive | 6.27 |  | inactive |  | 3.69 |  | 
28 | CC(C)c1cc2c(c(O)c1O)[C@@]13CCCC(C)(C)C1[C@@H](O)[C@@H]2OC3=O (stereo not given in full) | 4.77 | -8.48 | inactive | 7.44 | inactive | inactive |  |  |  | 
29 | CC1CC2OCC3(O)CCC(O)C(C14CC(c1ccoc1)OC4=O)C23CO (stereo not given) |  | -3.58 | inactive | 9.94 | inactive | inactive |  |  | inactive | 
30 | CC1CCC2C(C)(C)C(O)C(O)CC2(C)C12Cc1c(O)cc(CO)c(C=O)c1O2 (stereo not given) | 1.89 | -2.44 | inactive | 2.63 |  | inactive [at 17.4 µM] |  | 0.788 |  | 
31 | CC(C)C1CCC(C(=O)N[C@@H](Cc2ccccc2)C(=O)O)CC1 (stereo not given in full) |  | 3.42 | inactive |  | inactive | inactive | inactive |  | inactive | 
32 | CC(=O)OC[C@@]12C(=O)C[C@@H](C)[C@]3(C[C@@H](c4ccoc4)OC3=O)[C@H]1CC[C@H](OC(C)=O)[C@]21CO1 | -3.74 | -0.582 | inactive |  |  | inactive [at 17.4 µM] | inactive | -0.126 |  | 
33 | C/C=C(\C)C(=O)OCC1OC(OC2OC(CO)C(O)C(O)C2O)C(O)C(O)C1O (stereo not given) |  | -3.96 | inactive |  |  | inactive [at 17.4 µM] | inactive | -3.87 | inactive | 
34 | CC(=O)/C=C/[C@H]1[C@](C)(O)[C@@H](O)[C@H](O)C2C(C)(C)CCC[C@@]21C (stereo not given in full) | -11.3 | -5.03 | inactive | -3.39 | inactive | inactive |  |  |  | 
35 | CC(C)C1NC(=O)CNC(=O)C2CCCN2C(=O)C(Cc2c[nH]c3ccccc23)NC(=O)CNC(=O)C(Cc2ccc(O)cc2)NC(=O)CNC1=O (stereo not given) (cyclo(GVGYGWP); configuration not given here) | -2.61 | 3.25 | inactive |  |  | inactive [at 17.4 µM] | inactive | -0.317 |  | 
